From PubChem BioAssay AID1611 (NINDS Approved Drug Screening Program, 2009)

experiment: HSE-luciferase reporter activators – cell-based (AID 1611); details: human cells, HSE-luciferase heat shock reporter; stronger effect = higher value

| Structure (SMILES) | fold change |
| --- | --- |
| CC(=O)OCC1=C(C(=O)O)N2C(=O)[C@@H](NC(=O)CCCC(N)C(=O)O)C2SC1 (some centres undefined) | 0.85 |
| CCN1C[C@@]2(COC)C3[C@@H](OC)[C@H]4[C@@H]1[C@]3(C(OC)C[C@H]2O)C1C[C@@]2(O)[C@H](OC(=O)c3ccccc3)C1[C@]4(OC(C)=O)[C@@H](O)[C@@H]2OC (some centres undefined) | 0.98 |
| NC(=O)CN1CCCC1=O | 0.86 |
| C[C@H]1O[C@@H](O[C@H]2[C@@H](O)C[C@H](O[C@H]3[C@@H](O)C[C@H](O[C@H]4CC[C@]5(C)C6CC[C@]7(C)[C@@H](C8=CC(=O)OC8)CC[C@]7(O)C6CC[C@@H]5C4)O[C@@H]3C)O[C@@H]2C)C[C@H](O)[C@@H]1O (some centres undefined) | 78 |
| CCC1(CC)C(=O)C=CNC1=O | 1.24 |
| CN(C)[C@@H]1C(=O)C(C(N)=O)=C(O)[C@@]2(O)C(=O)C3=C(O)c4c(O)cccc4[C@@](C)(O)[C@H]3[C@H](O)[C@@H]12 | 1.27 |
| CNC(C)(C)Cc1ccccc1 | 1.1 |
| NCC(CC(=O)O)c1ccc(Cl)cc1 (centres undefined) | 1.37 |
| [N-]=[N+]=CC(=O)OCC(N)C(=O)O (centres undefined) | 1.29 |
| C[C@@H]1C[C@@H]([C@H](O)CC2CC(=O)NC(=O)C2)C(=O)[C@@H](C)C1 | 0.84 |
| Cc1cc2c(C(C)C)c(O)c(O)c(C=O)c2c(O)c1-c1c(C)cc2c(C(C)C)c(O)c(O)c(C=O)c2c1O | 0.95 |
| C[C@@H]([C@H](O)c1ccccc1)N(C)C | 1.08 |
| Clc1ccc(COC(Cn2ccnc2)c2ccc(Cl)cc2Cl)c(Cl)c1 (centres undefined) | 0.8 |
| C[C@H](N)[C@H](O)c1ccc(O)c(O)c1 | 1.53 |
| NCC(O)c1ccc(O)cc1 (centres undefined) | 1.61 |
| N#C/C(=C\c1ccc(O)cc1)C(=O)O | 1.34 |
| CNC1(c2ccccc2Cl)CCCCC1=O (centres undefined) | 1.39 |
| COc1cc([C@@H]2c3cc4c(cc3[C@H](O)[C@H]3COC(=O)[C@H]23)OCO4)cc(OC)c1OC | 0.57 |
| CC(=O)[O][Hg][c]1ccccc1 | 1.14 |
| O=P1(N(CCCl)CCCl)NCCCO1 (centres undefined) | 0.79 |

| Structure (SMILES) | fold change |
| --- | --- |
| CC[C@@H]1/C=C/C=C/C[C@H](C)[C@@H](O)[C@](C)(O)C(=O)[C@H](C)[C@@H](O)[C@H](C)C(=O)[C@H](C)[C@@H](O)[C@H](C)/C=C/C(=O)O[C@H]2[C@@H](C)[C@@H](CC1)O[C@@]1(CC[C@@H](C)[C@@H](C[C@H](C)O)O1)[C@@H]2C | 1.06 |
| C#CC1(O)CCC2C3CCC4=CC(=O)CCC4(C)C3CCC21C (centres undefined) | 0.91 |
| CC1[C@H](C)OC(=O)CC(O)CC(O)CC(O)CCC(O)C(O)C[C@]2(O)CC(O)C(C(=O)O)C(CC(OC3O[C@H](C)[C@@H](O)[C@H](N)[C@@H]3O)/C=C/C=C/C=C/C=C/CC/C=C/C=C/[C@H](C)[C@H]1O)O2 (some centres undefined) | 1.2 |
| Clc1ccc(CSC(Cn2ccnc2)c2ccc(Cl)cc2Cl)cc1 (centres undefined) | 0.83 |
| Clc1ccc(COC(Cn2ccnc2)c2ccc(Cl)cc2Cl)cc1 (centres undefined) | 1.04 |
| COc1ccc2c(c1OC)C(=O)O[C@H]2[C@H]1c2cc3c(cc2CCN1C)OCO3 | 0.8 |
| CCCCCCCCCCCCCCCC[N+](C)(C)C | 0.93 |
| O=c1[nH]oc2c1CCNC2 | 1.02 |
| CNC(C)C(O)c1ccccc1 (centres undefined) | 0.96 |
| CC(=O)C1=C(O)C2C3c4c[nH]c5cccc(c45)CC3C(C)(C)N2C1=O (centres undefined) | 1.11 |
| C=C[C@H]1CN2CC[C@H]1C[C@@H]2[C@H](O)c1ccnc2ccccc12 | 1.18 |
| O=[N+]([O-])c1cc(O)c(O)c([N+](=O)[O-])c1 | 0.87 |
| CN(C)[C@@H]1C(=O)C(C(N)=O)=C(O)[C@@]2(O)C(=O)C3=C(O)c4c(O)ccc(Cl)c4[C@@](C)(O)[C@H]3C[C@@H]12 | 0.9 |
| CC(=O)OC1CN2CCC1CC2 (centres undefined) | 0.77 |
| CCCCC[C@H]1C(=O)O[C@H](C)[C@H](NC(=O)c2cccc(NC=O)c2O)C(=O)O[C@@H](C)[C@@H]1OC(=O)CC(C)C | 0.64 |
| CC(CCc1ccccc1)NC(C)C(O)c1ccc(O)cc1 (centres undefined) | 1.23 |
| N#CC(O[C@@H]1O[C@H](CO[C@@H]2O[C@H](CO)[C@@H](O)[C@H](O)[C@H]2O)[C@@H](O)[C@H](O)[C@H]1O)c1ccccc1 (some centres undefined) | 0.7 |
| C=CCN1CC[C@]23c4c5ccc(O)c4OC2C(=O)CC[C@@]3(O)[C@H]1C5 (some centres undefined) | 1.1 |
| CC(=O)Nc1cc([As](=O)(O)O)ccc1O | 0.73 |
